Assay outcomes from PubChem.
NFkB transloc inh = blocks IL-1B driven NFkB nuclear translocation in HUVEC cells. hit rate 0.43% among 94,000. HUVEC IL-1B NFkB p65 nuclear translocation imaging. AID 796. inhibition, % at 2 µM;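 active = inhibition above about 30% together with a positive call from visual inspection of the well image, limit read from the data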;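 also: nuclear over cytoplasmic p65 intensity ratio measured by imaging; 0% = IL-1B stimulated DMSO wells and 100% = unstimulated DMSO wells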
IL1B cytotox = HUVEC cytotoxicity counter-screen, IL-1B stimulated; cell count reduction, % at 2 µM; AID 845; HUVEC cell count loss, Hoechst imaging; hit rate 0.41% among 94,000;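 active = cell count reduction more than 3 SD above the screen-wide mean, cut at about 70% in these data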;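 also: normalized per plate to untreated control cells as the no-loss baseline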
PTPN22 inh 2 = blocks human PTPN22 phosphatase activity. recombinant LYP catalytic domain, DiFMUP fluorescence. Q9Y2R2. hit rate 0.21% among 96,000. inhibition, % at 2 µM;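 active = inhibition at 2 µM at or above a set limit, the screen mean plus 3 SD, cut at about 24% in these data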;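 also: 0% = DMSO with enzyme and 100% = enzyme fully blocked by orthovanadate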
Target sequence (Q9Y2R2 whole entry, looked up, the tested form may be a part): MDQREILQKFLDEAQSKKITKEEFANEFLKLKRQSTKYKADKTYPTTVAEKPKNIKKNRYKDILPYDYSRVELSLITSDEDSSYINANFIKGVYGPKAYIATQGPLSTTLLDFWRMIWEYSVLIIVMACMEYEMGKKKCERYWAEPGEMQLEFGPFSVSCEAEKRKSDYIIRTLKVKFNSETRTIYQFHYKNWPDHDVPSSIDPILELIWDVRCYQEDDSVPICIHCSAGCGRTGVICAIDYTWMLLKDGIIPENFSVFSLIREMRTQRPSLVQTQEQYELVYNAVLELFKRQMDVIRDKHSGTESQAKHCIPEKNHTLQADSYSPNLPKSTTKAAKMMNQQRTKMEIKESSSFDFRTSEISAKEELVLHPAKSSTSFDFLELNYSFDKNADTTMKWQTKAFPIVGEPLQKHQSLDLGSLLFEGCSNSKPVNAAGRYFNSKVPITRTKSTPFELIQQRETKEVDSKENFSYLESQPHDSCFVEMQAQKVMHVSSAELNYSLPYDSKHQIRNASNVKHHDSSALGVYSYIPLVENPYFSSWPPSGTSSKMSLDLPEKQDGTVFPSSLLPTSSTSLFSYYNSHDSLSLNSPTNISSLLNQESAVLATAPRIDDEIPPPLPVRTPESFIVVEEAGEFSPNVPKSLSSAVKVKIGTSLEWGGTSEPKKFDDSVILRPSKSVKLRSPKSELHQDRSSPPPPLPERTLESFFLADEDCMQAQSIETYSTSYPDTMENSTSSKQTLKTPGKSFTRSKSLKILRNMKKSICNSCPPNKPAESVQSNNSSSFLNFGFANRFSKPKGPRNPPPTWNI
PTPN22 act = activators of human LYP (PTPN22) phosphatase | Q9Y2R2 | recombinant LYP, DiFMUP fluorescence; 0 = plate median, 100 = signal doubled | activation, % at 2 µM | hit rate 0.11% among 96,000 | AID 697;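 active = activation at 2 µM above a set limit, the mean plus 5 SD, cut at about 37% in these data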
IL1B NFkB pot = enhances IL-1B driven NFkB nuclear translocation. HUVEC IL-1B NFkB p65 nuclear translocation imaging. activation, % at 2 µM. hit rate 0.3% among 94,000. AID 819;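 active = activation above 40%, about the mean plus 3 SD, also judged a hit on visual image review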;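 also: percent activation is computed from the nuclear over cytoplasmic p65 intensity ratio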
Numbers without * were called inactive; · = no result shown. Only some compounds are listed: those with a hit (about 1.3% of all), similar ones and a draw of the others.

SMILES	NFkB transloc inh	IL1B cytotox	PTPN22 inh 2	PTPN22 act	IL1B NFkB pot
COc1ccc(S(=O)(=O)NCCC(C)C)cc1C	-23.2	13.2	2.7	-5.1	23.2
COC(=O)C1C(=O)C2=C(CC1C)NC(=O)CC2c1cccc(C)c1 (stereo unspecified)	-9.8	90.2*	-2.0	0.7	9.8
O=[N+]([O-])c1nn(-c2ccc3c(c2)OCCO3)n(O)c1=NCc1ccccc1Cl	-92.5	-29.2	-8.5	10.8	92.5*
CCOc1ccc(S(=O)(=O)N/N=C2/CC(c3ccccc3)Oc3ccccc32)cc1 (stereo unspecified)	8.1	11.5	3.3	-3.3	-8.1
Cc1ccc(-c2nnc(-c3ccccc3)o2)cc1	71.8*	9.7	10.8	-12.1	-71.8
CC1Cc2ccccc2N1C(=O)c1cc2sccc2n1Cc1ccc(F)cc1 (stereo unspecified)	-8.7	24.5	0.7	-1.7	8.7
O=C(Nc1ccccc1)c1ccn[nH]1	31.4*	19.4	2.4	-5.1	-31.4
O=C(Nc1ccc2oc(-c3ccccc3Cl)nc2c1)c1ncn[nH]1	-19.9	-5.1	2.0	-6.9	19.9
O=C1C2C(C(=O)N1CCc1ccccc1)C1C=CC2C12CC2 (stereo unspecified)	2.6	-1.1	45.0*	-44.4	-2.6
COc1ccc2c(c1)[nH]c(=O)c1sc3ccccc3c12	·	·	14.6	-9.9	·
COc1ccc2sc3c(=O)[nH]c4ccccc4c3c2c1	-43.4	-39.5	2.8	-0.5	43.4*
CCOC(=O)c1ccc(NC(=O)CC2SCCNC2=O)cc1 (stereo unspecified)	-0.2	25.3	8.3	-8.9	0.2
CN(C)C(=O)C1(c2ccccc2)CCN(S(=O)(=O)c2ccccc2)CC1	-26.0	90.2*	-1.1	0.8	26.0
CCCOc1cccc(C2C(C(=O)c3ccco3)=C(O)C(=O)N2CCN(CC)CC)c1 (stereo unspecified)	-48.6	-26.4	-1.3	-1.1	48.6*
CC(C)(C)OC(=O)N[C@@H](Cc1ccccc1)c1nnc(S(=O)(=O)Cc2ccccc2)o1	38.4*	-113.1	5.2	-5.5	-38.4
Cc1cccc(N(C(=O)c2ccc(Cl)cc2)C2CS(=O)(=O)CC2OC(=O)c2ccc(Cl)cc2)c1 (stereo unspecified)	·	·	24.9*	-20.8	·
Cc1ccc2oc(-c3cccc(NC(=S)NC(=O)/C=C/c4ccco4)c3)nc2c1	-12.6	-57.6	11.9	-9.3	12.6
O=C(c1ccco1)N1CCN(c2nc(C(F)(F)F)nc3c2nnn3Cc2ccccc2)CC1	-40.7	11.5	7.9	-4.7	40.7*
O=C(Nc1ccc(-c2cn3ccsc3n2)cc1)C1CCCC1	99.7*	90.2*	7.8	-9.0	-99.7
Nn1cnnc1N/N=C/c1cc(Br)cc(Br)c1O	-1.2	11.7	27.5*	-23.5	1.2
Cc1ccc(NC2=NCC(=O)N2C2CCCC2)c(C)c1	-12.9	-7.2	-11.4	11.0	12.9
COc1ccccc1NC(=O)C(CCS(C)(=O)=O)N1C(=O)c2ccccc2C1=O (stereo unspecified)	-42.4	30.0	-1.6	0.2	42.4*
O=c1cc(/C=C/c2ccccc2)oc2ccccc12	9.2	-23.3	-3.0	8.7	-9.2
CC(=O)c1cccc(NC(=O)C2CCN(S(=O)(=O)c3ccccc3)CC2)c1	-26.2	-2.1	-11.8	8.8	26.2
O=C(c1ccccc1)N1CCN(C(=O)c2cc3ccccc3o2)CC1	-15.6	-1.9	7.8	-4.7	15.6
SMILES	NFkB transloc inh	IL1B cytotox	PTPN22 inh 2	PTPN22 act	IL1B NFkB pot
Cc1cc(C)n2nc(SCC(=O)N/N=C/c3cccc(Br)c3)nc2n1	-136.5	-31.0	-1.8	4.2	136.5*
COc1ccc(CC(=O)Nc2cccc(-c3nnc(-c4ccccc4)o3)c2)cc1OC	-10.2	-31.0	-5.3	1.0	10.2
COc1ccc(CC(=O)Nc2ccc(-c3nnc(-c4ccccc4)o3)cc2)cc1OC	90.8*	-14.2	5.2	-8.4	-90.8
Brc1ccccc1Cn1c(-c2cscn2)nc2ccccc21	-2.9	10.4	-5.3	3.6	2.9
COc1ccc(C2C(C#N)=C(N)N(c3sc4c(c3C#N)CCCC4)C3=C2C(=O)CC(C)(C)C3)cc1OC (stereo unspecified)	-8.4	-10.1	26.5*	-26.6	8.4
O=C(NCc1ccccc1)NC(=O)c1ccccc1	6.0	-14.4	3.6	-2.4	-6.0
Cc1ccc(S(=O)(=O)N/N=C/c2c(C)nn(-c3ccccc3)c2C)cc1	1.8	13.3	-7.4	3.0	-1.8
CCOC(=O)c1c(NC(=O)CSc2nnc(-c3ccncc3)n2Cc2ccco2)sc(C)c1C	-2.6	7.4	4.7	-5.4	14.6
CCOC(=O)CSc1nc(-c2ccccc2)nc2ccccc12	-2.3	8.2	3.5	0.3	2.3
Cc1c(CCO)c(=O)n(-c2ccccc2)n1S(=O)(=O)c1ccc(Cl)cc1	2.5	-28.6	-8.8	6.0	-2.5
COc1ccccc1CC(=O)Nc1ccc(-c2noc(COc3cccc(C)c3C)n2)cc1	8.5	-21.2	3.6	-7.1	-8.5
COC(=O)c1[nH]c2cccc(OC)c2c1NC(=O)C(C)N1CCC(C)CC1 (stereo unspecified)	2.3	-4.6	6.5	-5.0	-2.3
CSC(=O)CC(=O)NC(=O)c1ccccc1	2.4	89.3*	-8.5	6.7	-2.4
CC(C)(C)c1nc2ccccc2[nH]1	-48.0	-9.3	-0.1	-0.3	48.0*
O=C(NCc1ccccn1)NC12CC3CC(CC(C3)C1)C2	95.2*	89.3*	5.3	-5.1	-95.2
Cc1cc(=O)n(CC(C)O)c(O)c1C#N (stereo unspecified)	98.7*	88.7*	3.5	-2.9	-98.7
Cc1cc(C)n(-c2nc3ccccc3[nH]c2=O)n1	-3.1	86.8*	-11.2	6.2	3.1
CN(c1ccc(C(=O)NCCSC(C)(C)C)cc1)S(C)(=O)=O	4.8	87.2*	-15.8	12.3	-4.8
CC(=O)Nc1ccc(S(=O)(=O)NCCc2ccc(S(N)(=O)=O)cc2)cc1	30.2*	-14.0	4.6	-2.9	-30.2
C=CCn1c(Br)nc2c1c(=O)[nH]c(=O)n2C	5.0	-6.1	7.7	-4.8	-5.0
Clc1ccc(C2=Nn3c(nnc3-c3cc(-c4ccccc4)n[nH]3)SC2)cc1	5.8	-29.7	27.5*	-23.6	-5.8
CN1CCN(C(=O)c2cn(C)c3ccc(S(=O)(=O)N(C)C4CCCCC4)cc3c2=O)CC1	5.6	-31.4	-2.4	0.1	-5.6
COC(=O)C1=C(C)N(C)C(=O)NC1c1ccccc1 (stereo unspecified)	-47.0	-4.1	-2.0	0.9	47.0*
Nc1cc(N)nc(SCC(=O)Nc2ccccc2)n1	-14.3	-37.2	-0.9	1.3	14.3
Cc1csc(NC(=O)CSc2nnc(CCNC(=O)c3cccs3)n2C)n1	99.2*	88.8*	-6.2	5.5	-99.2
O=C(CCl)NCc1c(Cl)cccc1-n1cccc1	1.9	15.0	-19.1	14.3	-1.9
C=CCn1c(SCC(=O)c2ccc(OC)cc2)nnc1C(C)NC(=O)c1cccs1 (stereo unspecified)	48.8*	94.4*	-8.9	7.4	-48.8
CCOCCc1nnc(NC(=O)COC)s1	0.8	84.4*	-7.1	6.3	-0.8
C=CCNC(=O)c1ccccc1NC(=O)c1ccc(Cl)c(S(=O)(=O)Nc2ccccc2)c1	-0.1	-2.2	-5.6	7.8	0.1
COc1ccc(CC(=S)N2CCOCC2)cc1	-14.9	-17.5	-7.3	5.1	14.9
